Bioassay records: PubChem BioAssay, several laboratories
Mcl1 Noxa PPI = Mcl-1/Noxa interaction inhibition | Q07820 | TR-FRET Mcl-1/Noxa peptide binding, 2 h | inhibition, % at 21.7 µM | actives 1.5% (n = 220,000) | AID 1022;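 active = compounds that cut the protein-peptide binding signal by more than 50% relative to plate controls in a single-dose test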;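 also: His-tagged Mcl-1 with rhodamine Noxa BH3 peptide and terbium anti-His antibody; 0% = Mcl-1 plus Noxa peptide wells and 100% = peptide-only wells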
Target sequence (Q07820 whole entry, looked up): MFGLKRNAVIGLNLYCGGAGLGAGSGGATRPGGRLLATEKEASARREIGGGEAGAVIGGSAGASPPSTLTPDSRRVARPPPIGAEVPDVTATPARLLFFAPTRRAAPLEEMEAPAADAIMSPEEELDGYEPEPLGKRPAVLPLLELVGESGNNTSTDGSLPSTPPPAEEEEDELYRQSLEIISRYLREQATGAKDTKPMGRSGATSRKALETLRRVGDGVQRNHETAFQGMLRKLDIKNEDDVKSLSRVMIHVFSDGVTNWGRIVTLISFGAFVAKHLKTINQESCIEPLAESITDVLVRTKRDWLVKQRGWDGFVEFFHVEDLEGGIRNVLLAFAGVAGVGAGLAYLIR
Bim-Mcl-1 = human Bim-Mcl-1 interaction inhibition | Q07820 | Bead-based flow cytometry, Bim peptide-Mcl-1 binding | inhibition, % at 10 µM | actives 0.1% (n = 190,000); in the data active = inhibition above about 40%;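 also: 0% = no compound tracer wells and 100% = peptide blocker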
14-3-3 Bad inh = disrupts binding of bovine 14-3-3 zeta to phospho-Bad peptide. P63103. TR-FRET 14-3-3zeta/Dy647-pBad peptide displacement, 1 h. inhibition, % at 21.7 µM. actives 0.71% (n = 220,000);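 active = inhibition above about 70%, limit read from the data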;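 also: 0% = full 14-3-3 plus peptide FRET controls and 100% = background without 14-3-3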
Target sequence (P63103 whole entry, looked up): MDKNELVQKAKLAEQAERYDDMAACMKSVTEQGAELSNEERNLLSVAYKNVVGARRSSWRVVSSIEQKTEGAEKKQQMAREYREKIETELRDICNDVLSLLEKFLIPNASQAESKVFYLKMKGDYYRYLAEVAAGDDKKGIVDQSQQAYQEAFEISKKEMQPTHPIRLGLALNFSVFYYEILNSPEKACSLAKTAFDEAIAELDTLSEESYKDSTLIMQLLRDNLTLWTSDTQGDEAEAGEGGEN
MCL1-BIM inh = inhibitors of human MCL1 binding to BIM-BH3 peptide. inhibition, % at 10.9 µM. actives 0.68% (n = 320,000). GST-MCL1 / FITC-Bim-BH3 fluorescence polarization. Q07820. AID 2057;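 active = inhibition above the mean inhibition of all tested compounds plus 3 SD, set per campaign, cut at about 40% in these data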;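 also: 0% = DMSO wells and 100% = unlabeled Bim-BH3 peptide control; higher means more loss of mP so more displacement of Bim peptide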
Mcl1-Bid inh = disrupts binding of human Mcl-1 to Bid peptide; Q07820; TR-FRET Mcl-1/Bid-Dy647 peptide binding, 1536-well; inhibition, % at 21.7 µM; actives 0.97% (n = 220,000);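 active = compounds that cut the binding signal by more than half at the single screening dose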;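 also: His-tagged Mcl-1 with europium anti-His antibody binding Bid BH3 peptide; 0% = Mcl-1 plus peptide wells and 100% = peptide-only wells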
* = called active by the depositor; [ ] = dose if it differs, or a comment. The list is not random: actives were taken first. Their share in the collection is about 2.5%.

`Cc1cccc(OCCCC(=O)Nc2ccc(N(C)C)cc2)c1` gave Mcl1 Noxa PPI 77*, Bim-Mcl-1 0, 14-3-3 Bad inh 9, MCL1-BIM inh 21 and Mcl1-Bid inh -36.
COc1ccc2nc(C)cc(SCC(=O)N/N=C/c3ccccc3)c2c1 was read as Mcl1 Noxa PPI -14, Bim-Mcl-1 -4, 14-3-3 Bad inh 24, MCL1-BIM inh 2 and Mcl1-Bid inh 8.
Screening O=C1N=c2ccccc2=C1c1sc(=S)n(Cc2ccccc2Cl)c1O returned Mcl1 Noxa PPI 3, 14-3-3 Bad inh -9, MCL1-BIM inh 11 and Mcl1-Bid inh -22.
`CCCCn1c(O)c(N=NC(=O)c2ccccc2NS(=O)(=O)c2cccs2)c2ccccc21` gave Mcl1 Noxa PPI 8, Bim-Mcl-1 0, 14-3-3 Bad inh 5, MCL1-BIM inh 16 and Mcl1-Bid inh -37.
`c1ccc2c(c1)CC(N1CCCCC1)c1ccccc1S2` (stereo not given) gave MCL1-BIM inh 0.
`COC(=O)/C=C1\SC(=Nc2ccccc2)NC1=O` gave Mcl1 Noxa PPI 16, Bim-Mcl-1 -2, 14-3-3 Bad inh -5, MCL1-BIM inh 0 and Mcl1-Bid inh -13.
For CC(=O)c1cnc(N(C)C)s1 the results were Mcl1 Noxa PPI 9, Bim-Mcl-1 2, 14-3-3 Bad inh -2, MCL1-BIM inh 2 and Mcl1-Bid inh 3.
Cc1[nH]c2ccccc2c1C(=O)COC(=O)C1CC(=O)N(Cc2ccco2)C1 (stereo not given) was read as Mcl1 Noxa PPI -3, Bim-Mcl-1 -5, 14-3-3 Bad inh 8, MCL1-BIM inh 5 and Mcl1-Bid inh -32.
For O=C(N/N=C/c1ccc(O)c(O)c1)c1cccc(S(=O)(=O)N2CCCCC2)c1 the results were Mcl1 Noxa PPI 56*, Bim-Mcl-1 0, 14-3-3 Bad inh -7, MCL1-BIM inh 19 and Mcl1-Bid inh -21.
`N#Cc1cccc(N=Cc2c(O)ccc3ccccc23)c1` gave Mcl1 Noxa PPI 55*, Bim-Mcl-1 2, 14-3-3 Bad inh 20, MCL1-BIM inh 3 and Mcl1-Bid inh -22.
`COc1cc(/C=N\NC(=O)c2ccc(C)nc2)ccc1OC(=O)c1ccc2c(c1)OCO2` gave Mcl1 Noxa PPI -45, Bim-Mcl-1 2, 14-3-3 Bad inh 74*, MCL1-BIM inh 8 and Mcl1-Bid inh 23.
`O=C(COc1ccc(S(=O)(=O)N2CCCC2)cc1Cl)NC1CC1` gave Mcl1 Noxa PPI 9, Bim-Mcl-1 -1, 14-3-3 Bad inh -3, MCL1-BIM inh 1 and Mcl1-Bid inh 95*.
O=c1/c(=C/c2ccccn2)sc2nc3ccccc3n12 was read as Mcl1 Noxa PPI 44, Bim-Mcl-1 0, 14-3-3 Bad inh 16, MCL1-BIM inh 27 and Mcl1-Bid inh 47.
For CCn1c2ccccc2c2cc(NC(=O)CNCC3CCCO3)ccc21 (stereo not given) the results were Mcl1 Noxa PPI 52*, Bim-Mcl-1 -1, 14-3-3 Bad inh 29, MCL1-BIM inh 0 and Mcl1-Bid inh 5.
CCOC(=O)c1sc(NC(=O)CSc2nc3c(cc2C#N)CCCCCC3)c(C#N)c1C was read as Bim-Mcl-1 4, 14-3-3 Bad inh -3, MCL1-BIM inh -12 and Mcl1-Bid inh -6.
O=C1N/C(=N/NC(=O)c2cccc3ccccc23)S/C1=C\c1ccccc1OCc1ccccc1 was read as Mcl1 Noxa PPI 19, Bim-Mcl-1 -1, 14-3-3 Bad inh -8 and Mcl1-Bid inh 57*.
`Cc1ccc2nc(NC(=O)c3ccc(-c4nc5ccccc5s4)s3)sc2c1` gave Mcl1 Noxa PPI 52*, Bim-Mcl-1 0, 14-3-3 Bad inh 83*[fluorescence artefact?], MCL1-BIM inh 1 and Mcl1-Bid inh 79*.
COc1ccc(C2CC(=O)C3=C(C2)Nc2ccccc2NC3c2coc3ccccc3c2=O)cc1OC (stereo not given) was read as Mcl1 Noxa PPI 10, Bim-Mcl-1 42*, 14-3-3 Bad inh 9, MCL1-BIM inh -8 and Mcl1-Bid inh -43.
Screening Cc1nc2nc(-c3ccc(Cl)cc3)cn2nc1C returned Mcl1 Noxa PPI 6, Bim-Mcl-1 -2, 14-3-3 Bad inh 3, MCL1-BIM inh -13 and Mcl1-Bid inh -4.
For CC1=C(C(=O)Nc2ccccc2)C(c2ccccc2[N+](=O)[O-])NC(=O)N1 (stereo not given) the results were Mcl1 Noxa PPI 18, Bim-Mcl-1 -1, 14-3-3 Bad inh -8, MCL1-BIM inh 32 and Mcl1-Bid inh -27.
`Cc1c(C(=O)OCCOC(C)C)[nH]c2c1C(=O)CC(c1ccco1)C2` (stereo not given) gave Mcl1 Noxa PPI 27, Bim-Mcl-1 -1, 14-3-3 Bad inh 3, MCL1-BIM inh 5 and Mcl1-Bid inh -29.
Screening COc1cc(OC)cc(C(=O)N2CCN(Cc3ccccc3C(F)(F)F)CC2)c1 returned Mcl1 Noxa PPI 39, Bim-Mcl-1 -2, 14-3-3 Bad inh 42, MCL1-BIM inh 10 and Mcl1-Bid inh 67*.
Screening Cc1nn2c3ccccc3n(C)c2nc1=O returned Mcl1 Noxa PPI -6, Bim-Mcl-1 4, 14-3-3 Bad inh 4, MCL1-BIM inh 9 and Mcl1-Bid inh -4.
Screening O=[N+]([O-])c1ccc2[nH]c3nc4ccccc4nc3c2c1 returned Mcl1 Noxa PPI 64*, 14-3-3 Bad inh 44, MCL1-BIM inh 23 and Mcl1-Bid inh 36.
COc1ccc(NC(=O)c2c(F)cccc2F)cc1S(=O)(=O)Nc1ccc(Br)cc1 was read as Mcl1 Noxa PPI 6, Bim-Mcl-1 42*, 14-3-3 Bad inh 9, MCL1-BIM inh -6 and Mcl1-Bid inh -13.
For COC1=C/C(=C/c2c(N)n3nc(-c4ccc(C)cc4)sc3nc2=O)C=CC1=O the results were Mcl1 Noxa PPI 84*, Bim-Mcl-1 3, 14-3-3 Bad inh 72* and Mcl1-Bid inh 27.
Clc1nc(Cl)nc(N(c2ccccc2)c2ccccc2)n1 was read as Mcl1 Noxa PPI 35, Bim-Mcl-1 -1, 14-3-3 Bad inh 5, MCL1-BIM inh 12 and Mcl1-Bid inh 51*.
Screening Nc1c(C(=O)Nc2ccc(F)cc2)sc2nc(-c3ccco3)ccc12 returned Mcl1 Noxa PPI 98*, Bim-Mcl-1 11, 14-3-3 Bad inh 2, MCL1-BIM inh -9 and Mcl1-Bid inh 91*.
CC(=O)N1CCN(c2ccc(NC(=O)c3ccc4ccccc4c3)cc2)CC1 was read as MCL1-BIM inh -12.
O=C(Nc1ccc(N2CCCC2)cc1)c1ccccc1F was read as Mcl1 Noxa PPI 82*, Bim-Mcl-1 -5, 14-3-3 Bad inh 4, MCL1-BIM inh 5 and Mcl1-Bid inh -30.
`CO/N=C/C(c1ccc(Cl)nc1)S(=O)(=O)c1ccccc1` (stereo not given) gave MCL1-BIM inh -2.
COCCN=c1scc(-c2ccco2)n1/N=C/c1ccc(O)c(O)c1O was read as Mcl1 Noxa PPI 103*, Bim-Mcl-1 7, 14-3-3 Bad inh 37, MCL1-BIM inh 11 and Mcl1-Bid inh 3.
For COc1ccc(OC)c(Nc2nc(-c3cccc([N+](=O)[O-])c3)nc3ccccc23)c1 the results were Mcl1 Noxa PPI 38, Bim-Mcl-1 0, 14-3-3 Bad inh 13, MCL1-BIM inh -5 and Mcl1-Bid inh 70*.
